Measurements as given in PubChem BioAssay AID743126 (The Scripps Research Institute Molecular Screening Center, 2013).
Hit rate of the full screen: of about 370,000 compounds, about 2,100 (0.57%) were called active. The sample holds actives, similar compounds and a random draw of the others, so the mix is not that of the screen.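 Rule for the calls: active = inhibition above mean plus 3 SD of compounds lying within the high and low control bounds (cut at about 19% in these data); inactive = the rest.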

Target: Group 3 secretory phospholipase A2 (Homo sapiens) (UniProt Q9NZ20)
Sequence (Q9NZ20 whole entry, looked up): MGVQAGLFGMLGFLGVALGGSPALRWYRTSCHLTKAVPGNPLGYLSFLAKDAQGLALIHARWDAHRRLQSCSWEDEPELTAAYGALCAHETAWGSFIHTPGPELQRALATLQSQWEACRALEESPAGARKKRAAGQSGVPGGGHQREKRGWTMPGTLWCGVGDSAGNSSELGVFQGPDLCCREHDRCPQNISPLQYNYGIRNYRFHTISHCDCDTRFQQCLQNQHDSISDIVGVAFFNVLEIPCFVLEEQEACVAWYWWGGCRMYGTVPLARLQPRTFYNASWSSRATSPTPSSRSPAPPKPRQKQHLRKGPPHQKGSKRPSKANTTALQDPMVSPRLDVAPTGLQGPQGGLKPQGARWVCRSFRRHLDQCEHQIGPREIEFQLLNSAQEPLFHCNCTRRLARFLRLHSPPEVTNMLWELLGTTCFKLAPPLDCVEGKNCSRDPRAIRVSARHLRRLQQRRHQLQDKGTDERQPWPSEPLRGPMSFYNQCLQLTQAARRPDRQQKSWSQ
Test: HGIII-sPLA2 enzyme inhibition – biochemical, QFRET, BODIPY PC-A2 liposome substrate, primary screen (AID 743126);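 note: 0% = median of test compound wells and 100% = no enzyme DMSO wells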
Settings: QFRET BODIPY PC-A2 liposome hydrolysis, fluorescence; at 12.2 µM; stronger effect = higher value

Row | Structure (SMILES) | inhibition
1 | CC(C)CC(=O)NC(=S)Nc1ccc(F)cc1F | 6.75% (inactive)
2 | Cc1ccc(C2Nc3ccccc3C(=O)N2CCN2CCNC2=O)cc1 (configuration not stated) | 19.3% (active)
3 | CCOc1ccc(-n2c(SCC(=O)Nc3cc(C)c(NC(=O)c4ccccc4)cc3OC)nnc2-c2cccs2)cc1 | -11.7% (inactive)
4 | CN(C)S(=O)(=O)c1cccc(NC(=O)COC(=O)/C=C/c2cccs2)c1 | -11.5% (inactive)
5 | CC(C)CNC(=S)NNC(=O)c1nn(C)cc1Cl | 17.9% (inactive)
6 | O=C1CC(c2ccc3c(c2)OCO3)N=C2N(CC3CC3)C/C(=C/c3ccccc3)N12 (configuration not stated) | -10.4% (inactive)
7 | N#CC1(Nc2ccc3c4c(cccc24)CC3)CCCCC1 | -35.6% (inactive)
8 | O=C(NCC(=O)N1CCN(c2ncc(C(F)(F)F)cc2Cl)CC1)c1ccc(Br)o1 | -1.88% (inactive)
9 | Cc1ccc(OCc2nnc(SC/C=C/c3ccccc3)n2Cc2ccco2)cc1 | -14.9% (inactive)
10 | CCCCOCCCNC(=O)C[C@H]1C[C@@]2(C(=O)OC)C(=C[C@H](COCc3ccccc3)O[C@@H]2C)N(Cc2cccc3ccccc23)C1=O | -20.5% (inactive)
11 | COC(=O)[C@H](C(C)C)N(CCc1cn(Cc2ccccc2)nn1)S(=O)(=O)c1ccc(F)cc1Br | -2.33% (inactive)
12 | CCN(Cc1ccccc1)C(=O)CN1C(=S)NC(C)(C)CC1C (configuration not stated) | 31.1% (active)
13 | CC1CCN(C(=S)NC2CC3CCC2C3)CC1 (configuration not stated) | 14.4% (inactive)
14 | C/C(=N/NC(=O)c1cc(Cl)ccc1O)C12CC3CC(CC(C3)C1)C2 | 22.8% (active)
15 | C=CCNc1scc(-c2ccccc2)[n+]1CC=C | 20.2% (active)
16 | O=C(CSc1nnc(COc2ccccc2)n1-c1ccc(Cl)cc1)Nc1ccc2c(c1)OCO2 | -14.5% (inactive)
17 | COc1ccc(C(=O)OCCN2CCN(C3CN(Cc4cn(Cc5ccccc5F)nn4)S(=O)(=O)C3)CC2)cc1OC (configuration not stated) | -1.33% (inactive)
18 | O=C1CCC2(CCC(c3ccc(Cl)cc3)CC2)N1CCO (configuration not stated) | 7.89% (inactive)
19 | C[C@@H]1ON(C)[C@H]2C[C@H]3c4[nH]c5cccc(-c6ccc7c(c6)OCO7)c5c4CCN3C[C@@H]12 | -5.9% (inactive)
20 | O=C(CCc1c[nH]c2ccccc12)NCCOc1ccccc1 | -37% (inactive)
21 | CC(C)C(C#CC1CC1)N(Cc1ccc2c(c1)OCO2)C(N)=NC(=O)/C=C/c1cccc(C(F)(F)F)c1 (configuration not stated) | 3.76% (inactive)
22 | COc1ccc(CN2C/C(=C/c3ccccc3)N3C(=O)C[C@@H](c4ccccc4)N=C23)c(OC)c1 | -11.6% (inactive)
23 | O=C(NCc1ccco1)C1CCCN(S(=O)(=O)c2ccc(Cl)s2)C1 (configuration not stated) | -7.36% (inactive)

Row | Structure (SMILES) | inhibition
24 | CC(C)CNc1cccc2c1S(=O)(=O)N(Cc1cn(Cc3ccccc3C(F)(F)F)nn1)Cc1ccccc1O2 | 6.58% (inactive)
25 | CC1=CC(C)(C)NC(=S)N1NC(=O)c1ccccc1Cl | 4.76% (inactive)
26 | c1ccc(C2=Nc3cccc4cccc(c34)N2)cc1 | 38.6% (active)
27 | O=S(=O)(NC1CC2CCC1C2)c1ccc(Cl)cc1 (configuration not stated) | -4.6% (inactive)
28 | Cc1ccc2sc(NNC(=O)c3ccc4c(c3)OCCO4)nc2c1C | 39.7% (active)
29 | COc1ccc(C(=O)Nc2sc(C)c(C)c2CN2CCOCC2)cc1 | 21.9% (active)
30 | COc1cccc(Nc2nnc(SCC(=O)N3CC(C)OC(C)C3)s2)c1 (configuration not stated) | 13.8% (inactive)
31 | CCc1c(Nc2ccccc2C)nc(N)[nH]c1=O | 8.22% (inactive)
32 | Cc1ccc(-c2nc(C3CCCN(S(=O)(=O)c4ccc(Br)s4)C3)no2)cc1 (configuration not stated) | 7.46% (inactive)
33 | NS(=O)(=O)c1ccc(CCNC(=O)NC2CCCCC2)cc1 | 20.7% (active)
34 | Cc1ccc(S(=O)(=O)N2CCOCC2)cc1C(=O)NC(=S)N(Cc1ccccc1)C(C)C | 23.9% (active)
35 | Cc1ccccc1NC(=O)C1CCN(c2ncccn2)CC1 | 19.5% (active)
36 | COC(=O)[C@]12C[C@H](CC(=O)NCC34CC5CC(CC(C5)C3)C4)C(=O)N(Cc3ccc(Cl)cc3Cl)C1=C[C@H](COCc1ccccc1)O[C@@H]2C | -6.39% (inactive)
37 | CCCCCCN1CCS(=O)(=O)N(Cc2ccc(C(F)(F)F)cc2)C(C(=O)OC)C1 (configuration not stated) | 5.31% (inactive)
38 | C=CCN1[C@@H](Cc2ccccc2)COc2cccc(N3CCSCC3)c2S1(=O)=O | -0.87% (inactive)
39 | COc1ccc(C2CC=C(C(=O)O)C(c3ccccc3F)N2S(=O)(=O)c2ccc(C)cc2)cc1OC (configuration not stated) | -7.23% (inactive)
40 | O=C(O)/C=C/C(=O)NNc1ccc([N+](=O)[O-])cc1 | -1.39% (inactive)
41 | COC(=O)C1CN(Cc2cn(Cc3ccc(F)cc3)nn2)CCS(=O)(=O)N1Cc1ccc(Cl)cc1 (configuration not stated) | -11.8% (inactive)
42 | Cc1c(NC(=S)NCc2ccc(F)cc2)cccc1[N+](=O)[O-] | 19.5% (active)
43 | O=C(Nc1ccccc1)N1CCN(Cc2nc3ccccc3c(=O)[nH]2)CC1 | 7.43% (inactive)
44 | Cc1c(Cl)cccc1NC(=S)NCc1ccc2c(c1)OCO2 | 19.5% (active)
45 | N#Cc1ccccc1NC(=O)COc1c(Br)cc(Br)c2cccnc12 | 5.73% (inactive)
46 | CCCC1CCC2(CCCN2CCOC(=O)NCc2ccccc2)CC1 (configuration not stated) | 0.68% (inactive)

Row | Structure (SMILES) | inhibition
47 | Cc1cc(=O)n(C)c(=O)n1CCCNc1ccccc1 | -0.01% (inactive)
48 | C[C@@H](NC(=O)c1ccccc1OCC(=O)Nc1ccc(I)cc1)C(=O)N(C)Cc1ccccc1 | -8.83% (inactive)
49 | COc1ccccc1CC(=O)Nc1ccc(S(=O)(=O)N2CCCC2)cc1 | -5.06% (inactive)
50 | Cc1[nH]c(N)nc(=S)c1CCCNc1ccccc1 | 23.8% (active)
51 | Cc1ccccc1CS(=O)(=O)Cc1ccc(C(=O)Nc2ccc(Cl)cc2)o1 | -4.56% (inactive)
52 | CCOC(=O)C(C)n1cnc2c(nnn2-c2ccc(F)cc2)c1=O (configuration not stated) | 10.8% (inactive)
53 | COc1ccnc2c1c(=O)n(Cc1cccc(F)c1)c(=O)n2C | 0.58% (inactive)
54 | CCOC(=O)C(=Cc1ccccc1)C(=O)c1ccccc1 | 8.51% (inactive)
55 | COC(=O)[C@]12C[C@H](CC(=O)NCc3ccccc3)C(=O)N(CCc3ccc(OC)c(OC)c3)C1=C[C@H](C(C)(C)C)O[C@@H]2C | -21.4% (inactive)
56 | O=C(NCc1cccs1)C1CCCN(S(=O)(=O)c2ccc([N+](=O)[O-])cc2)C1 (configuration not stated) | 2.84% (inactive)
57 | Cc1cccc(C(=O)Nc2c(-c3ccc(F)cc3)nc3ncccn23)c1 | -0.59% (inactive)
58 | CCOc1ccc(/C=N/NC(N)=S)cc1 | 19.5% (active)
59 | COC(=O)[C@]12C[C@H](CC(=O)NCc3cccc4ccccc34)C(=O)N(CCc3ccc(OC)c(OC)c3)C1=C[C@H](C1CCCC1)O[C@@H]2C | -20.3% (inactive)
60 | Cc1cccc(NC(=S)NCCc2ccc(F)cc2)c1C | 8.1% (inactive)
61 | Nc1ccc(Nc2ccccc2)cc1 | 19.5% (active)
62 | CCCCCOc1ccc(CSC2=NCCN2)cc1[N+](=O)[O-] | -1.57% (inactive)
63 | Cn1cc(Cl)c(C(=O)NNC(=S)Nc2cccc(Cl)c2)n1 | 42.2% (active)
64 | CCCCOCCCNC(=O)C[C@H]1C[C@@]2(C(=O)OC)C(=C[C@H](C(C)(C)C)O[C@@H]2C)N(CCc2ccc(OC)c(OC)c2)C1=O | -14.2% (inactive)
65 | CC(=O)OCCN1CCCC12CCC(c1ccccc1)CC2 (configuration not stated) | 11.1% (inactive)
66 | COc1ccc(CSc2nnc(-c3cccc(C)c3)n2C)cc1 | 11.9% (inactive)
67 | C[C@@H]1COc2cccc(N3CCCC3)c2S(=O)(=O)N1C | 2.99% (inactive)
68 | O=C(C1CCN(S(=O)(=O)c2ccccc2)CC1)N1CCN(C2CCCCC2)CC1 | 8.19% (inactive)
69 | COc1ccc(/C=C(/NC(=O)c2ccco2)C(=O)Nc2ccc(C(C)=O)cc2)cc1 | 10.6% (inactive)

Row | Structure (SMILES) | inhibition
70 | CCn1c(=O)n2n(c1=O)[C@@]1(C=C3CCCC[C@H]32)N=C(NC(=O)c2ccccc2)N(Cc2ccccc2)[C@H]1Cc1ccccc1 | 10.8% (inactive)
71 | O=C1Nc2ccccc2OC1CC(=O)N1CCCCCCC1 (configuration not stated) | 1.64% (inactive)
72 | CCOc1ccc(N2CC(C(=O)NCc3ccccn3)CC2=O)cc1 (configuration not stated) | 0.93% (inactive)
73 | COC(=O)[C@@]12CCCCC3=C1N(CCC3)C(=O)[C@H]2CC(=O)NCc1cccc2ccccc12 | -12% (inactive)
74 | COC(=O)[C@H](C(C)C)N(CCCc1cn(Cc2ccccc2)nn1)S(=O)(=O)c1ccc(F)cc1Br | -15.2% (inactive)
75 | COc1ccc(Cn2cc(CN3[C@@H](CC(C)C)COc4cc(Br)ccc4S3(=O)=O)nn2)cc1 | 6.77% (inactive)
76 | Cc1cc(C)cc(NC(=O)N2CCC(N(C)CCC(C)C)CC2)c1 | 10.3% (inactive)
77 | O=C(CSc1nnc(COc2ccccc2)n1Cc1ccco1)c1ccc2ccccc2c1 | -53.5% (inactive)
78 | Cc1ccccc1CN1CCCCC(NC(=O)Nc2ccccc2F)C1=O (configuration not stated) | 4.74% (inactive)
79 | CCCCNC(=O)C[C@H]1C(=O)N(Cc2ccc(OC)cc2)C2=CCCC[C@@]21C(=O)OCC | 12.9% (inactive)
80 | O=C(COC(=O)/C=C/c1nc2ccccc2s1)Nc1ccccc1Oc1ccccc1 | 8.15% (inactive)
81 | Cn1c2c(c(=O)n(C)c1=O)[C@@H]1c3c(ccc4ccccc34)OC[C@@H]1CO2 | 1.04% (inactive)
82 | CC[C@]1(O)C[C@@H]2CN(CCc3c([nH]c4ccccc34)[C@@](C(=O)OC)(c3cc4c(cc3OC)N(C)[C@H]3[C@@](O)(C(=O)OC)[C@H](OC(C)=O)[C@]5(CC)C=CCN6CC[C@]43[C@@H]65)C2)C1 | 24.8% (active)
83 | CCCCCCCCNS(=O)(=O)/C=C/c1cc(C)ccc1CNC(=O)OC(C)(C)C | -4.97% (inactive)
84 | CCOC(=O)[C@@]12CCC3=C1N(CCC3)C(=O)[C@H](CC(=O)N1CCN(C(=O)c3ccco3)CC1)C2 | 8.67% (inactive)
85 | COc1ccc2c(C(C)c3ccc(N)cc3)cn(C)c2c1 (configuration not stated) | 9.83% (inactive)
86 | CN1[C@H](Cc2ccccc2)COc2cccc(N3CCSCC3)c2S1(=O)=O | -2.69% (inactive)
87 | CSc1ccc(NC(=O)/C=C/C(=O)O)cc1 | 22.1% (active)
88 | Nc1ccc2c(c1)C(O)c1ccc(Cl)cc1-2 (configuration not stated) | 19.6% (active)
89 | CCCCOC(=O)CCCc1ccc([N+](=O)[O-])cc1[N+](=O)[O-] | 1.12% (inactive)
90 | CCOC(=O)[C@]12CCCCC/C=C\1N(Cc1ccc(OC)cc1)C(=O)[C@H]2CC(=O)NCc1ccc(C)o1 | -4.43% (inactive)
91 | O=C(NCCC1=CCCCC1)C1CCN(S(=O)(=O)c2ccc(Cl)s2)CC1 | -2.99% (inactive)
92 | COc1cc(OC)cc(C2=Cc3ccccc3C(CC(=O)c3ccco3)N2c2ccc(-c3cnc(OC)nc3)cc2)c1 (configuration not stated) | 20.3% (active)
